Compound activity as filed in PubChem.
Sampled rows, rich in hits. Any-hit rate of the full collection: about 2.6%.
TCR activator – Activators of T cell receptors: qHTS campaign. primary human leukocytes, anti-CD3, IL-2 HTRF, 48 h. Potency, µM (highest dose often 9.22 µM), for the others: at the top dose activation of IL-2 secretion, most hits filed as activators. 330,000 tested, under 10 active. AID 504894, 2011; further: % of control where 0% means no effect
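Human primary leukocytes + a-CD3 beads + cpd, 48 hr; IL-2 in supernatant by HTRF (ex 320nm / em 665nm). No co-stimulatory signal supplied.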
Nrf2 block – Nrf2 qHTS screen for inhibitors; A549 ARE-Fluc reporter, luciferase luminescence, 18-24 h; Potency, µM (doses to about 46 µM), inactives show top-dose activity change, negative = inhibition, actives largely listed as inhibitors; 360,000 compounds, 2.1% hits; AID 504444, 2011; further: potency means the concentration at half of the fitted maximal effect; on the % scale 0 is the no-effect control and ±100 the full control effect; nearly all actives have a fitted effect of over 60% in size
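In this cell-based qHTS, ARE-driven firefly luciferase in A549 cells reports Nrf2 activity; the luminescent signal after BugLite lysis is the measured value, with a prior CellTiter-Fluor read for cell health.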
AT treatment – qHTS Assay for Identifying a Potential Treatment of Ataxia-Telangiectasia. F2112 A-T fibroblasts, KAP-1 phosphorylation AlphaLISA; neocarzinostatin DNA damage 30 min before lysis. Potency, µM (top dose mostly 57.5 µM), for inactives: at the top dose activation, hits mostly activators. 320,000 compounds, 0.19% hits; further: potency means the concentration at half of the fitted maximal effect; % of control where 0% means no effect; nearly all actives have a fitted effect of over 45% in size
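ATM-like activity read as KAP-1 phosphorylation via AlphaLISA donor/acceptor antibody pairs after lysis and 6 hr at 25C. Cells were ATM-null patient fibroblasts (F2112, hTERT), dosed 60 min, then exposed to the DSB inducer NCS for 30 min.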
A549 tox-1 – Nrf2 qHTS screen for inhibitors: counterscreen for cytotoxicity; A549 ARE-Fluc cells, CellTiter-Fluor viability, 18-24 h; Potency, µM (doses to about 46 µM), for the others: at the highest dose activity change, negative = cytotoxicity, actives largely listed as inhibitors; 390,000 compounds, 0.16% hits; AID 504648, 2011; further: potency means the concentration at half of the fitted maximal effect; on the % scale 0 is the no-effect control and ±100 the full control effect
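A549 ARE_Fluc cells in 5% FBS OPTI-MEM were exposed to compounds in concentration-response for 18-24 h at 37 deg C. Viability was read by CellTiter-Fluor fluorescence (Ex 405/Em 525) after 30 min, before the luciferase read.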
Nrf2 ARE act – qHTS of Nrf2 Activators; Potency, µM (series often up to 46.1 µM), without a hit: at the highest dose activation, usual class: activators; AREc32 ARE-luciferase reporter (MCF7-derived line), luminescence, 24 h; 410,000 compounds, 0.31% hits; further: potency means the concentration at half of the fitted maximal effect; % of control where 0% means no effect; nearly all actives have a fitted effect of over 65% in size
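Luciferase luminescence (Steady-Glo, 30 min at room temperature) served as the read-out of ARE activation in AREc32 cells treated with compounds for 24 hr at 37 deg C.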
CCT modulator – High-Throughput Screening for Modulators of Cytosolic Chaperonin Activity; purified chaperonin ATPase assay, HTRF ADP detection, 30 min; activity change, % (test concentration not listed), hits read low; 360,000 compounds, 0.3% hits; in the data active means activity change below about -30%; further: on the % scale 0 is the no-effect control and ±100 the full control effect
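Enzyme 40 or 20 nM (batch-dependent) in Tris pH 7.4/KCl/MgCl2/DTT; cpd 76 uM single point; ATP 10 uM; 30 min 37 °C; Transcreener ADP HTRF detection, 30 min RT; ratio 665/615.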
FLuc enzyme inh – Nrf2 qHTS screen for inhibitors: Purified Fluc Biochemical Counterscreen for Hit Validation; shares compounds with Nrf2 block; purified firefly luciferase, luminescence inhibition; Potency, µM (highest dose often 57.5 µM), without a hit: at the top dose activity change, negative = inhibition, usual class: inhibitors; 1,400 compounds, 4% hits; AID 720522, 2013; further: potency means the concentration at half of the fitted maximal effect; on the % scale 0 is the no-effect control and ±100 the full control effect; nearly all actives have a fitted effect of over 65% in size
Target sequence (P08659 whole entry, looked up): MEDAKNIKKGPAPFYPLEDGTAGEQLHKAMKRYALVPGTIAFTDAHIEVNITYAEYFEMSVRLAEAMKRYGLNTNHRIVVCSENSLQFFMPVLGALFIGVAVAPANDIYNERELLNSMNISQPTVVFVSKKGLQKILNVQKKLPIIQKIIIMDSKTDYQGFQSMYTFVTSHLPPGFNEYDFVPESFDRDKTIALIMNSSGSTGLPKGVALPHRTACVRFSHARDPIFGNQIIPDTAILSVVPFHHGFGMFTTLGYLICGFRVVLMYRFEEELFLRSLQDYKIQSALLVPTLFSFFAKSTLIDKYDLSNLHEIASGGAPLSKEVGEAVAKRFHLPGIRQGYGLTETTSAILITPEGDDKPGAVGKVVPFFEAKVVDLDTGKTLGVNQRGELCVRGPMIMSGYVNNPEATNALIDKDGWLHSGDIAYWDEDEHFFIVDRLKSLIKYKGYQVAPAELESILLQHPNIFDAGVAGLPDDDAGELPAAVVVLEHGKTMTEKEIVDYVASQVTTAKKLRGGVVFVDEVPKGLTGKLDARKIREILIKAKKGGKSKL
A549 tox-2 – Nrf2 qHTS screen for inhibitors: A549 ARE-Fluc Cytotoxicity Counterscreen for Hit Validation | shares compounds with Nrf2 block | A549 ARE-Fluc cells, cytotoxicity counterscreen | Potency, µM (highest dose often 46.1 µM), inactives show at the highest dose activity change, negative = cytotoxicity, usual class: inhibitors | 1,400 compounds, 2% hits | AID 720523, 2013;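 further: potency means the concentration at half of the fitted maximal effect; cells exposed to compounds for 18 to 24 hours; on the % scale 0 is the no-effect control and ±100 the full control effect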
ARE-Fluc inh – Nrf2 qHTS screen for inhibitors: Nrf2 A549 ARE-Fluc Confirmation Assay for Hit Validation; shares compounds with Nrf2 block; A549 ARE-firefly luciferase reporter, luminescence; Potency, µM (highest dose often 46.1 µM), for the others: top-dose activity change, negative = inhibition, usual class: inhibitors; 1,400 compounds, 74% hits; further: potency means the concentration at half of the fitted maximal effect; on the % scale 0 is the no-effect control and ±100 the full control effect; nearly all actives have a fitted effect of over 65% in size
Active calls of the source: *; ? = inconclusive; . = no result shown; [ ] = remark or other dose. Unless noted, the call rests on the fitted dose curve; in most records, active means well fitted curve in the direction sought with a large enough effect; inconclusive means small, poorly fitted or top-dose-only effect, or another doubt; inactive means no such curve, though single readings can be large; an effect the other way counts as inactive or inconclusive.

SMILES	TCR activator	Nrf2 block	AT treatment	A549 tox-1	Nrf2 ARE act	CCT modulator	FLuc enzyme inh	A549 tox-2	ARE-Fluc inh
COCCn1c(SCC(=O)Nc2ccc(Br)cc2)nc2c([nH]c3ccccc32)c1=O	.	.	.	-9%	-1%	.	.	.	.
CCN(CC)S(=O)(=O)c1ccc(/C=C/C(=O)Nc2ccc(F)cc2F)cc1	-2%[46.1 µM]	?	-2%	-3%	3%	0	.	.	.
O=C(c1ccccc1O)N(Cc1ccccc1)Cc1cccs1	.	18%	.	2%	.	.	.	.	.
COc1ccccc1NS(=O)(=O)c1ccc(NC(=O)c2ccncc2)cc1	6%	?	2%	-1%	-1%[9.22 µM]	-1	.	.	.
Cc1nc2nc(CNC(=O)c3cccc(F)c3)nn2c(C)c1CCC(=O)Nc1cccc(Cl)c1	.	10%	.	-3%	18%	.	.	.	.
CC1(C)CC2CC(C)(CN2S(=O)(=O)c2ccc(C(=O)Nc3cccc(S(=O)(=O)N4CCOCC4)c3)cc2)C1 (stereo not given)	-5%[46.1 µM]	2.3µM*	-1%	-2%	0%	-3	-1%	-4%	2.1µM*
Cc1cc(C)c2nc(NC(=O)c3ccc([N+](=O)[O-])o3)sc2c1	.	5%	-1%	-14%	?	-2	.	.	.
Cc1ccc(-c2cn(-c3ccccc3)c3[n+]2CCCS3)cc1	-1%	4.6µM*	-2%	?	0%	1	2%	-5%	6.5µM*
CN(C(=O)c1ccc(NC(=O)Cc2ccc(NC(=O)C3CCN(C(=O)CCc4ccccc4)CC3)cc2)cc1)C1CCCC1	-1%	?	.	-10%	0%	-2	.	.	.
C[C@@H]1C[C@H]2[C@@H]3CCC4=CC(=O)C=C[C@]4(C)[C@@]3(F)[C@@H](O)C[C@]2(C)[C@H]1C(=O)CO	-8%	0.018µM*	6%	-1%	-1%	0	3%	-15%	0.015µM*
Oc1ccc(CNc2ccc(F)cc2Cl)c2cccnc12	.	?	.	-17%	.	.	.	.	.
Cc1ccc(NS(=O)(=O)c2cc3c(cc2Cl)NC(=O)C3)cc1C	.	14%	.	6%	.	.	.	.	.
COc1ccc(-n2cc(-c3ccc(C)cc3)[n+]3c2SCC3)cc1	1%[46.1 µM]	9.2µM*	2%	?	2%	1	2%	-7%	5.2µM*
O=C1c2c(Cl)c(Cl)c(Cl)c(Cl)c2C(=O)N1c1nccs1	-1%	13%	.	-5%	-1%	-2	.	.	.
CCc1nc(C)cn1S(=O)(=O)c1ccc(Cl)c(Cl)c1OC	.	5.8µM*	.	0%	0%	.	0%	-1%	5.8µM*
Cc1cc2c(cc1C)C(=O)NC(C)(C)C2	-5%	7.3µM*	.	0%	0%	-3	-1%	0%	18%
CCCCn1c(N)c(N(CC(C)C)C(=O)c2cccc(OCc3ccccc3)c2)c(=O)[nH]c1=O	-10%	-6%	.	1%	0%	-2	.	.	.
CCc1ccccc1Nc1nn2c(=O)c3ccc(C(=O)NC4CCC(C)CC4)cc3nc2s1 (stereo not given)	.	3%	.	11%	0%	.	.	.	.
CC(=O)N1CCN(c2ccc(Oc3ccc([N+](=O)[O-])c(C(F)(F)F)c3)cc2)CC1	-2%	8.2µM*	8%	?	0%	1	-1%	-9%	8.2µM*
Cc1cc(Cl)ccc1OCC(=O)N1CCCN(C(=O)COc2ccc(Cl)cc2C)CC1	2%[46.1 µM]	?	-3%	?	5%	2	.	.	.
CN(c1ccccc1)S(=O)(=O)c1cccc(NC(=O)c2cccc(C#N)c2)c1	-3%	?	-4%	?	-1%	-1	.	.	.
O=C(O)CCSc1ncnc2sc(-c3ccccc3)cc12	-7%	2.1µM*	-8%	-14%	-2%	-1	9.5µM*	-3%	6.5µM*
CN1/C(=C\C(=O)C[n+]2cccc(Br)c2)C(C)(C)c2ccccc21	.	3.3µM*	4%	-23%	0%	-1	-1%	-11%	4.1µM*
Cc1ccc(-c2c[n+]3c(n2-c2ccccc2)SCC3)cc1	-4%	2.3µM*	-4%	-16%	-1%	1	0%	-4%	10µM*
Cc1cc2c(s1)c1cnn(Cc3c(Cl)cccc3Br)c(=O)c1n2C	.	16%	.	-5%	.	.	.	.	.
SMILES	TCR activator	Nrf2 block	AT treatment	A549 tox-1	Nrf2 ARE act	CCT modulator	FLuc enzyme inh	A549 tox-2	ARE-Fluc inh
Cn1nccc1C(=O)NC1CCCc2c1cnn2-c1ccc(C(C)(C)C)cc1 (stereo not given)	-2%	0.73µM*	21%	-19%	3%	-1	?	-12%	0.73µM*
Cc1ccc(NC(=O)CSc2n[nH]c(-c3ccncc3)n2)c(C)c1	1%	-12%	-7%	18%	2%	-2	.	.	.
Cc1ccccc1C(=O)N1CCN(c2ccc(NC(=O)c3ccc4c(c3)OCO4)cc2)CC1	2%	9.2µM*	-2%	-12%	0%	0	-12%	-4%	7.3µM*
O=C(Nc1ncc(Cc2ccc(C(F)(F)F)cc2)s1)c1ccc(-c2cccc([N+](=O)[O-])c2)o1	5%[46.1 µM]	5.8µM*	2%	-5%	0%[9.22 µM]	1	2%	-1%	6.5µM*
Nc1cc(S(=O)(=O)N2CCOCC2)ccc1Oc1cccc(Br)c1	-8%	8.2µM*	4%	-18%	3%	-3	0%	-1%	8.2µM*
CCN(CC)C1=CC(=[N+]2CCCC2)CC(C)(C)C1	5%	8.2µM*	0%	-7%	-1%	-6	1%	-4%	6.5µM*
Clc1ccc(-c2nn3c(-c4cc(-c5ccccc5)n[nH]4)nnc3s2)cc1	.	-5%	.	1%	.	.	.	.	.
Cc1ccccc1C(=O)NC1(C(F)(F)F)C(=O)Nc2c1c(=O)[nH]c(=O)n2-c1ccc(F)cc1 (stereo not given)	.	2%	.	1%	3%	.	.	.	.
Cc1cc2c(s1)c1cnn(Cc3cc(F)c(F)c(F)c3F)c(=O)c1n2C	.	-11%	.	0%	.	.	.	.	.
